According to PubChem BioAssay AID743263 (The Scripps Research Institute Molecular Screening Center, 2014):
In all, about 1,100 compounds went through this assay and about 250 (23%) were called active. No stated cut-off is given here; in the data, active means inhibition above about 25%; inactive means the rest. Not all results are given here.

Each compound was assayed against Tyrosyl-DNA phosphodiesterase 2 (Homo sapiens) (UniProt O95551) (assay: human TDP2 enzyme inhibitors, retest, confirmation, biochemical, epi absorbance, recombinant enzyme (AID 743263;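 further: 0% = vehicle with enzyme and 100% = no enzyme buffer only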)). Conditions: recombinant human TDP2, absorbance read-out; at 12.8 µM; active compounds read high.
Tyrosyl-DNA phosphodiesterase 2 (Homo sapiens), sequence (O95551 whole entry, looked up): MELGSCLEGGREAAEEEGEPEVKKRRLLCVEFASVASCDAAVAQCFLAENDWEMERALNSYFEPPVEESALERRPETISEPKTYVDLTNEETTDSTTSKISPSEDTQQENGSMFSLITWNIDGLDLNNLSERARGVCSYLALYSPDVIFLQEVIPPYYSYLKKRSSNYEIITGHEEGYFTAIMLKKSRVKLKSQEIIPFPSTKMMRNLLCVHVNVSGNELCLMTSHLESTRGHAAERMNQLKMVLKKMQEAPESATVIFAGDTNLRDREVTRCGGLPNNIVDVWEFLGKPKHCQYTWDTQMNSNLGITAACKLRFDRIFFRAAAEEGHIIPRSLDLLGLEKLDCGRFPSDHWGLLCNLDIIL

inhibition, inactive:
CC1CCCC(NC(=O)c2cc(-c3ccncc3)nc3ccccc23)C1C (stereo not drawn) -1.39%, COc1ccc2c(c1)c(=Cc1ccc(N(C)C)cc1)c1cc(-c3ccccc3)[n+](C)n12 9.49%, COc1ccccc1C1C(C#N)=C(N)Oc2c1c(-c1ccccc1)nn2-c1ccccc1 (stereo not drawn) -0.56%, COCCN1C=C2C(=O)C(C)(OC(=O)C3CCCC3)C(=O)C=C2C=C1c1ccsc1 (stereo not drawn) 12.3%, CC(=O)c1ccc(S(=O)(=O)N2CCC3(CC2)OCCO3)cc1 -6.04%, Cc1ccc(Cl)cc1NC(=O)CN1CCN(S(=O)(=O)N2CCOCC2)CC1 -8.33%, COc1ccc(-c2csc(Nc3ccc(O)cc3)n2)cc1 3.53%, CCOC(=O)c1ccc(NC2Nc3cc(C)nn3S2)cc1 (stereo not drawn) 7.05%, Cc1cc(C)c(OCCN2CC(C)OC(C)C2)c(Br)c1 (stereo not drawn) -5.14%, Nn1cnnc1N/N=C/c1cc([N+](=O)[O-])c(Cl)cc1Cl -5.21%, CCSc1nnc(SCC(=O)NNC(=O)c2ccccc2F)s1 -14.1%, CC(C)Cn1c(N)c(C(=O)NCc2cccs2)c2nc3ccccc3nc21 10.2%, COCCNC(=O)c1ccc(S(=O)(=O)c2ccc(Cl)cc2)c(NC(C)=O)c1 9.19%, CCOC(=O)N1CCC(c2cc(=O)n(-c3ccccc3)[nH]2)CC1 0.79%, CCCCNC(=O)CCn1nc(-c2ccc(Cl)cc2)ccc1=O -5.6%, Nc1ccc2nn(-c3ccc(Cl)cc3)nc2c1 1.36%, Cc1ccc(S(=O)(=O)N2CCC(C(=O)NCCC3=CCCCC3)CC2)cc1C -3.83%, Cc1nn(-c2ccccc2)c2c1C(c1ccc(F)cc1)C(C#N)=C(N)O2 (stereo not drawn) -4.61%, CCN(CC)CCN1C(=O)C2C(C(=O)Nc3ccc(Br)cc3)C3C=CC2(O3)C1C(=O)NC1CCCCC1 (stereo not drawn) -2.2%, COc1ccc2c(c1)C(C)=CC(C)(C)N2C(=O)Nc1ccccc1 7.25%, CCOc1ccc(C(c2c(C)[nH][nH]c2=O)c2c(C)[nH][nH]c2=O)cc1OCC 10.8%, O=C(OCC(=O)N1CCN(c2ccccc2)CC1)c1ccc([N+](=O)[O-])s1 10.4%, Cn1nc(N)c2ncc(C(Cl)(Cl)Cl)nc21 2.05%, Cc1ccc(OCCCCc2c(C)n[nH]c2C)cc1 2.05%, CC1=NN(c2ccc(Cl)c(C(=O)O)c2)C(=O)/C1=C/c1ccc(-c2ccccc2[N+](=O)[O-])o1 -34.7%, COCCn1nnnc1C(c1cc2ccc(OC)cc2[nH]c1=O)N1CCc2ccccc2C1 (stereo not drawn) -0.83%, CCN1C(=O)c2cccc3c(N)ccc1c23 8.24%, Nc1nc(O)c(CC(=O)O)s1 4.54%, O=C(NCc1ccccc1Cl)C(=O)NCC1CCCN1S(=O)(=O)c1cccs1 (stereo not drawn) -5.35%, O=C(NC1CCCCC1)N1CCc2[nH]c3ccccc3c2C1 7.01%, CN(C)c1ccc(N/C=C/C(=O)C(F)(F)F)cc1 -9.4%, O=Cc1cn(-c2ccccc2)nc1-c1ccccn1 2.54%, Cc1ccc(C(=O)Nc2c(-c3ccccc3)[nH][nH]c2=O)cc1 12.1%, C=CCn1c(N)c(C(=O)OCC(C)C)c2nc3ccccc3nc21 9.13%, Cc1[nH][nH]c(=O)c1C(c1ccc(-c2ccc(Cl)cc2)o1)c1c(C)[nH][nH]c1=O 20.6%, O=C(COC(=O)Cc1c[nH]c2ccccc12)NCCc1ccccc1 4.15%, Cc1ccccc1Cn1c2ccccc2c2cnn(CC(=O)NCc3ccco3)c(=O)c21 -10.2%, COc1ccccc1CN1CCN(C(c2ccccc2)c2ccccc2)CC1 3.64%, COc1cc(OC)cc(C(=O)OCC(=O)Nc2sccc2C(N)=O)c1 -2.14%, COc1ccc(S(=O)(=O)/N=C2\C=C(NS(=O)(=O)c3ccccc3)C(=O)c3ccccc32)cc1 16.7%, O=S(=O)(Nc1ccc(O)c2ccccc12)c1ccc(OC(F)(F)F)cc1 15.5%, CCc1ccccc1NC(=S)Nc1cc(OC)c(NC(=O)C(C)C)cc1OC 2.01%, CN1c2ccc(C=O)c3c(C=O)ccc(c23)N(C)C1(C)C 21%, O=c1oc2ccccc2c(CNc2ccccc2)c1[N+](=O)[O-] 11.7%

inhibition, active:
CCOC(=O)c1ccc(Nc2cc3ccccc3c(=O)[nH]2)cc1 32.7%, Oc1ccc(N=Cc2sc3ccccc3c2Cl)cc1 71.6%, COC1=C(N2CCOCC2)C(=O)c2ccccc2C1=O 30.9%, CCOC(=O)c1c(C)[nH]c2c1-c1ccccc1C(=O)C2=O 84.2%, Oc1c(C=Nc2cccc3nsnc23)ccc2ccccc12 41.4%, CCN(CC)CCCC(C)n1c2nc(=O)[nH]c(=O)c-2nc2cc(Cl)ccc21 (stereo not drawn) 52.2%, CC(=O)N(C1=C(Cl)C(=O)c2ccccc2C1=O)c1ccc(C(=O)O)cc1 59.3%, COc1cc(NC(=O)COC(=O)c2ccc([N+](=O)[O-])s2)cc(OC)c1OC 35.1%, CCCCCCCCc1c(O)nc(-n2[nH]c(C)c(CCO)c2=O)[nH]c1=O 27.3%, O=C(NC1=CC(=O)c2ccccc2C1=O)c1ccccc1 60.1%, Clc1ccc(C2=CSC3=Nc4cccc5cccc(c45)N23)cc1 55%, O=C1Nc2ccc([N+](=O)[O-])cc2C1=Nc1cccc(CO)c1 28.1%, NC1=CC(=O)C(=O)c2cccnc21 65.8%, Oc1ccc(N=Cc2c(O)ccc3ccccc23)cc1 52.7%
